Test systems include HCT-15 colon; HT29 colon; SNB-75 CNS; SNB-19 CNS; U251 CNS; PC-3 prostate; SK-MEL-5 melanoma; UACC-62 melanoma; LOX IMVI melanoma; SK-MEL-28 melanoma; SK-MEL-2 melanoma; EKVX NSCLC; SN12C renal; UO-31 renal; TK-10 renal; ACHN renal; CAKI-1 renal; A498 renal; CCRF-CEM leukemia; MOLT-4 leukemia.
What all share (assay): NCI-60 one-dose screen, 48 h (100 = growth as untreated, 0 = no growth, -100 = all killed)
Conditions in all cases: 10 µM unless noted

Compounds without any hit were thinned out: in the full panel of roughly 83,000, 20% have a hit.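 Interpretation: 100, growth as untreated; towards 0, rising growth inhibition; 0, no net growth; 0 to -100, cell death. Compounds scoring below 10 were considered active.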 Unmarked numbers belong to inactive results. Calls of active or inactive are those of the source.

As for `COc1ccc(OC)c(-c2nc(SCC(=O)c3ccc(Br)cc3)nc(Nc3ccc(S(N)(=O)=O)cc3)c2C#N)c1`, the growth was 22.1% in the assay with HCT-15 colon; 27.2% in the assay with HT29 colon; 22.1% with SNB-75 CNS; 49.9% in the assay with SNB-19 CNS; 37.6% with U251 CNS; 35.3% in the assay with PC-3 prostate. For the same compound, the growth in the assay on SK-MEL-5 melanoma is 56.1%; in the assay on UACC-62 melanoma, 42.7%; in the assay on LOX IMVI melanoma it was 32.6%; in the assay with SK-MEL-28 melanoma, 57.7%; with SK-MEL-2 melanoma, 30.4%; with EKVX NSCLC, 63.7%. For the same compound, the growth is 49.1% in the assay on SN12C renal; 59.2% with UO-31 renal; 96.3% in the assay on TK-10 renal; 55.9% in the assay on ACHN renal; 34.4% in the assay on CAKI-1 renal; 26.4% in the assay on A498 renal. Also, the growth with CCRF-CEM leukemia was 35.4%; in the assay with MOLT-4 leukemia, 28.5%.

In the case of `O=C(O)c1ccc(-n2cc(CNc3cccc(Cl)c3)c(-c3ccc(F)cc3)n2)cc1`, the growth in the assay on HCT-15 colon is 80.7%; with HT29 colon, 111%; in the assay with SNB-75 CNS it was 120%; with SNB-19 CNS, 99.3%; with U251 CNS, 101%; with PC-3 prostate, 94%. Also, the growth was 91.7% in the assay on SK-MEL-5 melanoma; 74.3% in the assay with UACC-62 melanoma; 74.2% in the assay on LOX IMVI melanoma; 101% in the assay with SK-MEL-28 melanoma; 96.1% in the assay on SK-MEL-2 melanoma; 90.5% with EKVX NSCLC. For the same compound, the growth is 98.5% in the assay with SN12C renal; 94.4% in the assay with UO-31 renal; 127% in the assay on TK-10 renal; 89.6% in the assay with ACHN renal; 89.9% with CAKI-1 renal; 72.5% in the assay on A498 renal. Besides, the figures for the growth in the assay on CCRF-CEM leukemia and with MOLT-4 leukemia were 94% and 80%, respectively.

On to `O=C(c1ccc(O)c(C(=O)N2Cc3ccc(OCCC[P+](c4ccccc4)(c4ccccc4)c4ccccc4)cc3C2)c1)N1Cc2cccc(F)c2C1`, for which the growth in the assay with HCT-15 colon is 97.6%; in the assay on HT29 colon, 101%; in the assay on SNB-75 CNS, 95.4%; with SNB-19 CNS, 38.1%; in the assay with U251 CNS, 56.8%; in the assay on PC-3 prostate it was 78.9%. The growth in the assay with SK-MEL-5 melanoma was 29.3%; with UACC-62 melanoma, 45.5%; in the assay with LOX IMVI melanoma, 67.1%; in the assay with SK-MEL-28 melanoma, 58%; in the assay on SK-MEL-2 melanoma, 65.2%; with EKVX NSCLC it was 70.3%. For the same compound, the growth in the assay on SN12C renal was 88.6%; in the assay with UO-31 renal, 80.6%; with TK-10 renal, 100%; in the assay on ACHN renal it was 101%; with CAKI-1 renal it was 93.1%; in the assay with A498 renal, 85.7%. Moreover, the figures for the growth in the assay on CCRF-CEM leukemia and in the assay with MOLT-4 leukemia were 57.4% and 108%, respectively.

Turning to `COc1c(N2CC3CCCNC3C2)c(F)cc2c(=O)c(C(=O)N/N=C/c3ccccc3)cn(C3CC3)c12` (stereo not given), the growth was 76.3% in the assay on HCT-15 colon; 72.6% with HT29 colon; 88.7% in the assay with SNB-75 CNS; 101% in the assay on SNB-19 CNS; 94.7% in the assay with U251 CNS; 86.9% with PC-3 prostate. The growth with SK-MEL-5 melanoma is 87.8%; with UACC-62 melanoma it was 105%; in the assay with LOX IMVI melanoma, 83.7%; in the assay on SK-MEL-28 melanoma, 94.3%; in the assay on SK-MEL-2 melanoma, 111%; in the assay on EKVX NSCLC it was 94.7%. In addition, the growth in the assay with SN12C renal was 91.5%; in the assay with UO-31 renal, 86.4%; in the assay with TK-10 renal, 99.5%; with ACHN renal, 105%; with CAKI-1 renal, 91.9%; with A498 renal, 74.9%. Besides, the growth in the assay on CCRF-CEM leukemia is 78.2%; in the assay with MOLT-4 leukemia, 79.3%.

Consider `C=C(C=O)[C@@H]1CC[C@]2(COC(C)=O)CC[C@]3(C)C(CC[C@@H]4[C@@]5(C)CC[C@H](OC(C)=O)C(C)(C)[C@@H]5CC[C@]43C)[C@@H]12` (stereo not given in full), for which the growth in the assay on HCT-15 colon is -42.7% (active); in the assay on HT29 colon, 4.87% (active); with SNB-75 CNS, 32.1%; in the assay with SNB-19 CNS, 5.36% (active); in the assay with U251 CNS, -50.7% (active); in the assay with PC-3 prostate, 6.79% (active). For the same compound, the growth in the assay with SK-MEL-5 melanoma was -96.9% (active); in the assay with UACC-62 melanoma it was -15.7% (active); with LOX IMVI melanoma, -83.6% (active); with SK-MEL-28 melanoma, -42.8% (active); in the assay on SK-MEL-2 melanoma, -28% (active); in the assay with EKVX NSCLC, 12.9%. Besides, the growth in the assay with SN12C renal is 1.13% (active); with UO-31 renal it was -94% (active); in the assay with TK-10 renal, 35.5%; in the assay on ACHN renal, -54.3% (active); in the assay with CAKI-1 renal, -14.9% (active); in the assay on A498 renal it was -41% (active). Further, the growth was 10.9% in the assay on CCRF-CEM leukemia and -18.1% (active) in the assay with MOLT-4 leukemia.

Consider `CN(C)C(=O)c1cc(-c2ccc3ncnc(NCc4ccccc4)c3c2)cnc1N`, for which the growth with HCT-15 colon was 105%; with HT29 colon, 101%; in the assay on SNB-75 CNS it was 33.4%; in the assay on SNB-19 CNS, 88.7%; in the assay on U251 CNS, 99%; in the assay with PC-3 prostate, 85.7%. The growth was 93.9% with SK-MEL-5 melanoma; 89.3% in the assay with UACC-62 melanoma; 75% in the assay on LOX IMVI melanoma; 91.4% with SK-MEL-28 melanoma; 95.2% in the assay on SK-MEL-2 melanoma; 47.9% in the assay on EKVX NSCLC. The growth is 56.7% with SN12C renal; 50.6% in the assay on UO-31 renal; 21.9% in the assay on TK-10 renal; 69.2% with ACHN renal; 27.2% in the assay with CAKI-1 renal; -2.78% (active) in the assay on A498 renal. Moreover, the growth was 88% in the assay with CCRF-CEM leukemia and 96.8% in the assay on MOLT-4 leukemia.

As for `O=C(Nc1cccc(C(F)(F)F)c1)c1cc(-c2ccc(F)cc2F)ccc1O`, the growth in the assay on HCT-15 colon was 8.57% (active); in the assay with HT29 colon it was 74.1%; with SNB-75 CNS it was -0.914% (active); in the assay with SNB-19 CNS, 11.4%; in the assay with U251 CNS, 10.4%; in the assay with PC-3 prostate, 7.15% (active). The growth is -66% (active) with SK-MEL-5 melanoma; 2.01% (active) in the assay on UACC-62 melanoma; 0.316% (active) with LOX IMVI melanoma; 24.6% with SK-MEL-28 melanoma; -12.6% (active) in the assay on SK-MEL-2 melanoma; 9.81% (active) in the assay on EKVX NSCLC. Further, the growth with SN12C renal was 2.11% (active); in the assay with UO-31 renal it was -14.3% (active); with TK-10 renal, 12.6%; with ACHN renal, 5.71% (active); in the assay on CAKI-1 renal it was -21% (active); in the assay on A498 renal it was -38.5% (active). For the same compound, the values for the growth in the assay on CCRF-CEM leukemia and in the assay on MOLT-4 leukemia were 20.8% and 4.43% (active), respectively.

The values above are taken from PubChem BioAssay (NCI).
